Experimental data as given in PubChem BioAssay AID504333 (National Center for Advancing Translational Sciences (NCATS), 2011).
In all, about 360,000 compounds went through this assay and about 16,000 (4.4%) were called active. A call without a number means that no potency is given here. Not shown: some 9% with an inconclusive outcome. Calls follow the shape of the dose curve; as a rule, active = well fitted inhibition curve with a large enough effect; inconclusive = small, poorly fitted or top-dose-only effect; inactive = no such curve, though single readings can be large or run the other way. The sample as a whole holds a higher share of actives than the screen did.

These molecules were tested against Bromodomain adjacent to zinc finger domain protein 2B (Homo sapiens) (UniProt Q9UIF8) (assay: qHTS Assay for Inhibitors of BAZ2B). Conditions: AlphaScreen BAZ2B-H3K14Ac peptide displacement; series mostly up to 114 µM.
Sequence of Bromodomain adjacent to zinc finger domain protein 2B (Homo sapiens) (Q9UIF8 whole entry, looked up, the tested form may be a part): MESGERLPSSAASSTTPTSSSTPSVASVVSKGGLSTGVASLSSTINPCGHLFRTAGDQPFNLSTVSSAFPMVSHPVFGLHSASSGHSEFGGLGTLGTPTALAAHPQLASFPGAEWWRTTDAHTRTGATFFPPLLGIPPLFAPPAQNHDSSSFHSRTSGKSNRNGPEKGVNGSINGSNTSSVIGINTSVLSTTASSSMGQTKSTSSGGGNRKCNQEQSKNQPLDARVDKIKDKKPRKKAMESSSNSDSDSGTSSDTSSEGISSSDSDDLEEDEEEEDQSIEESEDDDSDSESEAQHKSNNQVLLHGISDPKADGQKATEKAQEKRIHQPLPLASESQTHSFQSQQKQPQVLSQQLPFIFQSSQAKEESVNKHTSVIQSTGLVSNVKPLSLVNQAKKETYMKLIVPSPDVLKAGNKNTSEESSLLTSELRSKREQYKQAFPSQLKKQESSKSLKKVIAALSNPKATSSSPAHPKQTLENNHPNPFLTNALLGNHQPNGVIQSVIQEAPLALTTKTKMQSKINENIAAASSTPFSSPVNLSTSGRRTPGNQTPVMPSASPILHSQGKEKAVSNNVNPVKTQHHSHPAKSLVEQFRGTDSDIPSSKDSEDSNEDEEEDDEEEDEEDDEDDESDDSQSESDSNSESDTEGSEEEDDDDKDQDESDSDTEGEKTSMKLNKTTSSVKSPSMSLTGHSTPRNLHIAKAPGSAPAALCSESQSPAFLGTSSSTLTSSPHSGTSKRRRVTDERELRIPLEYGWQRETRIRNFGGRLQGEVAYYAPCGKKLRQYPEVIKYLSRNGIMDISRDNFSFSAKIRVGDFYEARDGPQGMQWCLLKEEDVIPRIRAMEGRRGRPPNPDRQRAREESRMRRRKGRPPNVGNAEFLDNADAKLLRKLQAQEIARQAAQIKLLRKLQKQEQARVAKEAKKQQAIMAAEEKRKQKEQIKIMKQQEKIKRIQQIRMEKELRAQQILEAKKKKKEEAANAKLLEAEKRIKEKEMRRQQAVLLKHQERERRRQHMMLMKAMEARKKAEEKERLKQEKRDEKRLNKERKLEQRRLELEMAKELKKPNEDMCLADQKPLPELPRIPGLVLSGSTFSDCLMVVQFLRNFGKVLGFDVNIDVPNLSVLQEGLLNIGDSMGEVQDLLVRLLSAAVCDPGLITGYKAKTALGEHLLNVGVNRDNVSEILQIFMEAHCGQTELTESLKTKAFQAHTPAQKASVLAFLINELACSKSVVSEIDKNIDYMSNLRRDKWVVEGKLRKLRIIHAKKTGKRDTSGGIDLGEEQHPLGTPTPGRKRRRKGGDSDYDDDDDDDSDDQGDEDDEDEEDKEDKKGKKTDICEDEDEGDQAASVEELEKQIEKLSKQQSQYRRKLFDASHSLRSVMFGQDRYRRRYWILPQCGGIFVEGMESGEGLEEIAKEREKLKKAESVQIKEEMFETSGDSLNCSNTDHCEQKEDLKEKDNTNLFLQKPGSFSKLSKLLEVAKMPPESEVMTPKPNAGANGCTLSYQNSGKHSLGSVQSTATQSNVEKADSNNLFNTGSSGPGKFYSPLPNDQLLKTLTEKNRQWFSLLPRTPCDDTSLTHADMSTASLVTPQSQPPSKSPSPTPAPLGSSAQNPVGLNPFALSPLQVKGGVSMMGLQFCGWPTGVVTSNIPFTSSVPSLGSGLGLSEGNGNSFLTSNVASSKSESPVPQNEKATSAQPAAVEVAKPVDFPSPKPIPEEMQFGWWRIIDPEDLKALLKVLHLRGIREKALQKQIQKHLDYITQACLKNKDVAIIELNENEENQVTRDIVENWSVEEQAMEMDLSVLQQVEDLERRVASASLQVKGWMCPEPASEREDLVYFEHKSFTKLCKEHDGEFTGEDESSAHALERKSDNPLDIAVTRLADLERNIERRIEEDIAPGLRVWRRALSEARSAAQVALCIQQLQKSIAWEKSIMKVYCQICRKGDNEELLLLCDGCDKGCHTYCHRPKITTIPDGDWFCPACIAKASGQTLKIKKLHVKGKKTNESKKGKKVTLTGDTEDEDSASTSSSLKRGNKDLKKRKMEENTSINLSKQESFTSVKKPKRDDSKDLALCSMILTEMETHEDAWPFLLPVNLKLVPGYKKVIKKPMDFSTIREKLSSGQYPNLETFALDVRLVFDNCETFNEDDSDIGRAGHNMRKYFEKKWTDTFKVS
Outline: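 Complex of BAZ2B and biotin-H3K14Ac (50 nM apiece) forms over 30 min at RT, then faces library compounds up to 110 uM for another 30 min; AlphaScreen beads added, 20 min dark incubation, luminescence read.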
Also: nearly all actives have a fitted effect of over 60% in size.
Potency is read from the fitted curve at half-maximal effect.

Structure (SMILES) | Potency
COc1ccccc1NC(=O)c1sc2nc(C)c(C(=O)Nc3ccc(Cl)cc3)c(-c3ccc(Br)cc3)c2c1N | inactive
O=C(NCCc1csc(-c2ccc(C(F)(F)F)cc2)n1)C(=O)Nc1ccc(F)c(Cl)c1 | inactive
O=C(O)c1n[nH]nc1-c1ccccc1 | 56.2 µM (active)
COc1ccc(C)cc1Nc1nc(C)nc2c1oc1ccccc12 | inactive
Cc1ccc(-n2nc(C)c(C(=O)O)c2-n2cccc2)cc1 | 50.1 µM (active)
COc1ccccc1C(=O)Nc1c(C(=O)Nc2ccc(C)cc2)oc2ccccc12 | inactive
NC1=NN(c2cccc(C(=O)O)c2)C(=O)C1 | inactive
CC(C)NC(=O)C(=O)N/N=C/c1ccco1 | inactive
COc1cccc(NC(=O)C(=O)NCC(c2ccc3c(c2)OCO3)N2CCN(C)CC2)c1 (stereo unspecified) | inactive
COc1ccc2sc(-c3ccc(N(C)C)cc3)c(C#CCO)c2c1 | 89.1 µM (active)
Cc1ccc(Cl)cc1N1CCN(C(=O)CN2C(=O)COc3ccc(S(=O)(=O)N4CCOCC4)cc32)CC1 | inactive
Cc1ccc(C(=O)NC(=S)NCCN2CCOCC2)cc1 | inactive
CCc1cccc(NC(=O)c2cnc(N3CCOCC3)c3ccccc23)c1 | inactive
Cc1cccc(C2CC(=O)Oc3c2c(=O)n(C)c2ccccc32)c1 (stereo unspecified) | inactive
c1ccc2c(C[n+]3csc4ccccc43)cccc2c1 | 56.2 µM (active)
Cc1ccc(NC(=O)c2cc3cc(C)ccc3n2C)cc1 | inactive
CC1=C(C(=O)OCC(C)C)C(c2ccc(OCc3ccccc3)cc2)N2C(=O)CCSC2=N1 (stereo unspecified) | inactive
Cc1ccc(-c2cn3c(n2)sc2cc(C(=O)NCc4cccs4)ccc23)c(C)c1 | inactive
CCOC(=O)c1ccc(NC(=O)c2nc[nH]c2C(=O)NCc2ccccc2)cc1 | inactive

Structure (SMILES) | Potency
Cc1ccccc1-c1nc(SCC(=O)N(C)c2ccccc2)c2c(=O)n(C)c(=O)n(C)c2n1 | inactive
Cc1ccnc(N2CCCC(C(=O)NC3CC3)C2)n1 (stereo unspecified) | inactive
C#CCOCCOCCOCCNc1nc(N2CCN(C(=O)[C@H](CCCCN)n3cc(CCC(=O)O)nn3)CC2)nc(N2CCN(C(=O)[C@H](CCCCN)n3cc(CC(C)O)nn3)CC2)n1 (stereo partly specified) | inactive
CC(=O)c1ccc(NC(=O)CSc2c(C(C)C)cnc3c2c(=O)n(C)c(=O)n3C)cc1 | inactive
CCNS(=O)(=O)c1cc(-c2nnc(Nc3cccc(C(F)(F)F)c3)c3ccccc23)ccc1C | inactive
COc1cccc(C(=O)N(Cc2cccc(Cl)c2)Cc2ccco2)c1 | inactive
COc1ccc(N2CCN(C(=O)CSCc3nc(-c4ccccc4Cl)oc3C)CC2)cc1 | inactive
Cc1ccc(O)c(NC(=O)CCS(=O)(=O)c2nc(-c3ccc4c(c3)OCO4)cc(C(F)(F)F)n2)c1 | inactive
CCOc1ccc2nc(N3CCC(C(=O)Nc4cc(C)ccc4C)CC3)sc2c1 | inactive
Clc1ccc(CSc2nncn3c2cc2occc23)cc1 | 44.7 µM (active)
O=C(NC1(C(F)(F)F)N=C(c2ccccc2)N(C2CCCCC2)C1=O)c1ccccc1F (stereo unspecified) | inactive
COC(=O)CN1C(=O)C(O)=C(C(C)=O)C1c1ccc([N+](=O)[O-])cc1 (stereo unspecified) | inactive
Fc1ccc(Nc2nc(SCc3ccccc3Cl)nc3ccccc23)cc1 | inactive
O=c1c2c3c(sc2n(CCN2CCCC2)c(=O)n1Cc1ccccc1)CCCCC3 | 89.1 µM (active)
CSc1nnc(SCc2nc3sc(C(=O)O)c(C)c3c(=O)[nH]2)s1 | 50.1 µM (active)
COc1cc(C(=O)NCCc2csc3nc(-c4ccccc4C)nn23)cc(OC)c1OC | inactive
COc1ccc(CCNC(=O)Cc2ccc(C)cc2)cc1OC | 79.4 µM (active)
COc1ccc2c(c1)N(C)/C(=C1/SC(=S)N(NC(C)=O)C1=O)S2 | inactive
S=c1[nH]nc(-c2ccncc2)n1/N=C/c1ccccc1Cl | inactive

Structure (SMILES) | Potency
COc1cc(C(=O)NCCS(=O)(=O)N2CCN(c3ccccc3)CC2)cc(OC)c1OC | inactive
CCCCN(C)c1nnc(NC(=O)Nc2ccc(Br)c(C)c2)s1 | inactive
COc1ccc(CNC(=O)c2cc3cccc(OC)c3oc2=O)cc1 | inactive
CC1CCN(CC(O)COc2ccc(C(=O)c3ccccc3)cc2)CC1 (stereo unspecified) | inactive
O=C(COc1ccccc1[N+](=O)[O-])N/N=C/c1ccc[nH]1 | inactive
C=CCc1cc(C)ccc1OCCCn1ccnc1 | 31.6 µM (active)
C#CCOCCOCCOCCNc1nc(N2CCN(C(=O)Cn3cc(CCCCN)nn3)CC2)nc(N2CCN(C(=O)[C@H](CCCCN)n3cc(CCC(=O)O)nn3)CC2)n1 | inactive
CCOC(=O)c1sc(=S)n(-c2cccc(OC)c2)c1N | 50.1 µM (active)
CCN(CC)S(=O)(=O)c1cc(C(=O)Nc2ccccn2)ccc1C | inactive
CSc1ccc(/C=N/N2CCN(Cc3ccccc3Cl)CC2)cc1 | 25.1 µM (active)
CCN1CCC2(CC1)N=C(c1ccc(F)cc1)C(=S)N2C(=O)c1ccc(C)cc1 | 44.7 µM (active)
CC(C)(C)C1CCc2c(sc(NC(=O)c3ccccc3F)c2C(=O)N2CCCCC2)C1 (stereo unspecified) | inactive
COc1ccc(-c2cc(C(F)(F)F)nc(SCC(=O)N(C)Cc3ccccc3)n2)cc1OC | inactive
COc1ccccc1CNC(=O)c1ccc(-n2c(C)cc3c2CCCC3)cc1 | inactive
CCC(=O)N1c2ccccc2CC1C(=O)N1CCN(c2cccc(OC)c2)CC1 (stereo unspecified) | inactive
CCn1cc(C(=O)OCC(=O)Nc2cc(C)cc(C)c2)c(=O)c2ccc(C)nc21 | inactive
COc1cc(-c2nn3c(-c4cccc(C)c4)nnc3s2)cc(OC)c1OC | inactive
Cc1cc(C)cc(NC(=O)CSc2nc3nccnc3c(=O)n2CCc2c[nH]c3ccccc23)c1 | inactive
